Reference: PubChem BioAssay (NCATS)
“And” between values parts separate entries of the source, which are not always exact repeats. Equal entries are not always repeated. Results filed as inconclusive are left out. Entries that show only a call come without a potency. The source made the active and inactive calls. Unless noted, the call rests on the fitted dose curve.

Experiments:
[1] = target: Alpha-galactosidase (Coffea arabica) (UniProt Q42656); assay: Counterscreen for Glucocerebrosidase Inhibitors: qHTS Assay for Coffee Bean alpha-Galactosidase at pH 4.5 (AID 957; active means well fitted curve in the direction sought with a large enough effect; an effect the other way counts as inactive or inconclusive)
Chain of Alpha-galactosidase (Coffea arabica) (Q42656 whole entry, looked up): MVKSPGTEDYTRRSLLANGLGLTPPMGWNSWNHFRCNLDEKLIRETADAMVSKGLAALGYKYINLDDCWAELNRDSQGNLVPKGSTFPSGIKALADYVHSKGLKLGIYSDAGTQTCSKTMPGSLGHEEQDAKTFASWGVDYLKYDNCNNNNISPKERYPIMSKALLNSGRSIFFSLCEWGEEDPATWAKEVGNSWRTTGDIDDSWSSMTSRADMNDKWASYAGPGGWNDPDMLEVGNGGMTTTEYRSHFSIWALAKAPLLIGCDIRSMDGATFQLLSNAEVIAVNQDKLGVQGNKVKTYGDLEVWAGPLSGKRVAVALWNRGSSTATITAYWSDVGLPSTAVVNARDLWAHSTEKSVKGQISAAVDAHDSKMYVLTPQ
In short: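 Fluorogenic read-out: 4-methylumbelliferone at Ex 365/Em 440 nm after NaOH/glycine stop (pH 10). Enzyme 2 nM, 4-MU-alpha-galactoside 80 uM, citrate buffer pH 4.5, 20 min RT; normalized to no-enzyme and enzyme controls.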

[2] = target: Alpha-galactosidase (Coffea arabica) (UniProt Q42656); assay: Counterscreen for Glucocerebrosidase Inhibitors: qHTS Assay for Coffee Bean alpha-Galactosidase at pH 5.9 (AID 998; active means well fitted curve in the direction sought with a large enough effect; an effect the other way counts as inactive or inconclusive)
In short: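 Enzyme 2 nM + cpd (0.7 nM–77 uM titration) + 4-MU-alpha-Gal 80 uM, pH 5.9 citrate/Tween-20, RT 20 min, NaOH/glycine stop pH 10, fluor 365/440. Normalized to no-enzyme and full-activity controls; Hill-fit AC50.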

[3] = Validation screen for inhibitors of Lassa infection (AID 463096)
[4] = Inducers of the Endoplasmic Reticulum Stress Response (ERSR) in human glioma: Validation (AID 504836; active means well fitted curve in the direction sought with a large enough effect; an effect the other way counts as inactive or inconclusive)
In short: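 Stably transfected U87-MG glioma cells carrying a GRP78-based luciferase sensor; 16 h compound incubation. Luminescence end-point read 10 min after Bright-Glo addition at room temperature.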

[5] = qHTS for Inhibitors of the Functional Ribonucleoprotein Complex (vRNP) of Lassa (LASV) Arenavirus: LASV Primary Screen - GLuc reporter signal (AID 1347082; calls by dose curve; tested in HEK293 reporter line; further: nearly all actives have a fitted effect of over 60% in size; further: potency means the concentration at half of the fitted maximal effect)
[6] = qHTS for Inhibitors of the Functional Ribonucleoprotein Complex (vRNP) of Lassa (LASV) Arenavirus: Viability assay - alamar blue signal for LASV Primary Screen (AID 1347083; calls by dose curve; tested in HEK293 reporter line; further: nearly all actives have a fitted effect of over 80% in size; further: potency means the concentration at half of the fitted maximal effect)
[7] = qHTS for Inhibitors of the Functional Ribonucleoprotein Complex (vRNP) of Lymphocytic Choriomeningitis Arenaviruses (LCMV): Viability assay - alamar blue signal for LCMV Primary Screen (AID 1347085; calls by dose curve; tested in HEK293 reporter line; further: nearly all actives have a fitted effect of over 80% in size; further: potency means the concentration at half of the fitted maximal effect)
[8] = target: Nucleoprotein (Lymphocytic choriomeningitis virus (strain Armstrong)) (UniProt P09992); assay: qHTS for Inhibitors of the Functional Ribonucleoprotein Complex (vRNP) of Lymphocytic Choriomeningitis Arenaviruses (LCMV): LCMV Primary Screen - GLuc reporter signal (AID 1347086); further: nearly all actives have a fitted effect of over 70% in size; further: potency means the concentration at half of the fitted maximal effect
Chain of Nucleoprotein (Lymphocytic choriomeningitis virus (strain Armstrong)) (P09992 whole entry, looked up): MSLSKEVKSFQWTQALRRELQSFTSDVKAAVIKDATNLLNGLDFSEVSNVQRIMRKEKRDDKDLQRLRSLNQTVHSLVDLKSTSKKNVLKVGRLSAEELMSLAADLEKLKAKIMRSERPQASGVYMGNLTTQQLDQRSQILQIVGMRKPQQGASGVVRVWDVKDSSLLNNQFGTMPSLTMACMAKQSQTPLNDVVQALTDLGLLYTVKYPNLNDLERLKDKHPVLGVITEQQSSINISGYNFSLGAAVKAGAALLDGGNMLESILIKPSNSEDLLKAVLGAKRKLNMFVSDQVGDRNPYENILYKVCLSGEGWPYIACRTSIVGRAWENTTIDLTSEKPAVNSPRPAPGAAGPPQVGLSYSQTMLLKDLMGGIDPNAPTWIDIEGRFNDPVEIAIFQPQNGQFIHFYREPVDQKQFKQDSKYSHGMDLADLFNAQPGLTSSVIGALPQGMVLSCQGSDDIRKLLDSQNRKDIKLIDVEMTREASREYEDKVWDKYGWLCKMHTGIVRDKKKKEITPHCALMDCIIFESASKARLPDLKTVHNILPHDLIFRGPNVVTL

[9] = Primary qHTS for inhibitors of SARS-S pseudo-typed particle cell entry (AID 1479145); further: nearly all actives have a fitted effect of over 45% in size
[10] = Primary qHTS for Huh7 cytotoxicity: counterscreen for inhibitors of MERS-S pseudotyped particle cell entry (AID 1479147); details: outcome: dose series up to 57.1 µM unless noted
[11] = Primary qHTS for inhibitors of MERS-S pseudo-typed particle cell entry (AID 1479149); further: nearly all actives have a fitted effect of over 60% in size; further: potency means the concentration at half of the fitted maximal effect
[12] = Primary qHTS for Vero E6 cytotoxicity: counterscreen for inhibitors of SARS-S pseudo-typed particle cell entry (AID 1479150); details: outcome: dose series up to 57.1 µM unless noted
[13] = Cytotoxicity counterscreen for inhibitors of SARS-CoV-2 cell entry (AID 1645845); further: nearly all actives have a fitted effect of over 50% in size
In short: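 Counterscreen run in the same HEK293-ACE2 line as the pseudotyped-particle entry assay, without particles. Viability after 48 h at 37 C was read as ATP luminescence, scaled between cell-containing and cell-free wells.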

[14] = Primary qHTS to identify inhibitors of SARS-CoV-2 cell entry (AID 1645846); details: activity change, negative = inhibition: at 57.1 µM (top of the series) unless noted; further: nearly all actives have a fitted effect of over 45% in size
In short: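 Data are normalized to wells receiving SARS-CoV-2-S pseudoparticles and those given bald particles. Entry signal was luciferase luminescence in stable hACE2 Expi293F cells, 48 hr post-infection, after 1 hr compound pretreatment.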

[15] = Confirmatory qHTS to identify inhibitors of SARS-CoV-2 cell entry (AID 1645844); further: potency means the concentration at half of the fitted maximal effect; nearly all actives have a fitted effect of over 45% in size
In short: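 HEK293-ACE2, overnight seeding; cpd 1 h, 37C/5% CO2; + SARS-CoV-2-S MLV PP (Wuhan-Hu-1, ΔC19); 48 h; Bright-Glo luminescence. Data normalised to S PP and bald PP wells.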

[16] = VSVG counterscreen qHTS to identify inhibitors of SARS-CoV-2 cell entry (AID 1645847); further: potency means the concentration at half of the fitted maximal effect; nearly all actives have a fitted effect of over 65% in size
In short: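 Counterscreen using VSV-G (not spike) pseudotyped MLV particles on ACE2-expressing Expi293F cells after 1 h compound preincubation; infection ran 48 h at 37 °C. Data normalized to VSV-G PP and bald-PP wells.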

For `N[C@@H](CC(=O)O)C(=O)O`, the outcome [1] was “inactive”, the outcome [2] was “inactive” and the Potency [3] was “inactive”. For the same compound, the outcome [4] was “inactive”, the Potency [5] was “inactive” and the Potency [6] was “inactive”. For the same compound, the Potency [7] was “inactive”, the Potency [8] was “inactive” and the activity change, negative = inhibition [9] was -20.9% [at 5.34 µM] (inactive). The outcome [10] was “inactive [at 5.34 µM]”, the outcome [11] was “inactive [at 5.34 µM]” and the activity change, negative = cytotoxicity [12] was 2.41% [at 5.34 µM] (inactive). For the same compound, the outcome [13] was “inactive [at 5.25 µM]”.

For `CC(O)[C@H]1CC[C@H]2[C@@H]3CC[C@@H]4C[C@@H](O)CC[C@]4(C)[C@H]3CC[C@]12C` (stereo partly specified), the Potency [5] was “inactive”, the Potency [6] was “inactive” and the Potency [7] was “inactive”. The Potency [8] was “inactive”, the outcome [10] was “inactive [at 114 µM]” and the Potency [11] was “inactive”. For the same compound, the outcome [12] was “inactive [at 114 µM]” and the Potency [13] was “inactive”.

For `CN[C@H](CC(C)C)C(=O)N[C@H]1C(=O)N[C@@H](CC(N)=O)C(=O)N[C@H]2C(=O)N[C@H]3C(=O)N[C@H](C(=O)N[C@H](C(=O)O)c4cc(O)cc(O)c4-c4cc3ccc4O)[C@H](O)c3ccc(c(Cl)c3)Oc3cc2cc(c3O[C@@H]2O[C@H](CO)[C@@H](O)[C@H](O)[C@H]2O[C@H]2C[C@](C)(N)[C@H](O)[C@H](C)O2)Oc2ccc(cc2Cl)[C@H]1O`, the Potency [3] was “inactive”, the Potency [5] was “inactive” and the Potency [6] was “inactive”. For the same compound, the Potency [7] was “inactive”, the Potency [8] was “inactive” and the Potency [9] was “inactive”. For the same compound, the outcome [10] was “inactive [at 26.4 µM]”, the Potency [11] was “inactive” and the outcome [12] was “inactive”. The Potency [13] was “inactive” and the activity change, negative = inhibition [14] was -14.9% [at 27.1 µM] and -31.1% [at 27.1 µM].

With `CCCCCCCCCCCCCCCC(=O)OC[C@@H](NC(=O)C(Cl)Cl)[C@H](O)c1ccc([N+](=O)[O-])cc1` the Potency [5] was “inactive”, the Potency [6] was “inactive” and the Potency [7] was “inactive”. For the same compound, the Potency [8] was “inactive”, the Potency [9] was “inactive” and the outcome [10] was “inactive”. For the same compound, the Potency [11] was “inactive”, the outcome [12] was “inactive” and the Potency [13] was “inactive”. For the same compound, the Potency [14] was “inactive”.

In the case of `COc1ccc(-n2nc(C(N)=O)c3c2C(=O)N(c2ccc(N4CCCCC4=O)cc2)CC3)cc1`, the Potency [5] is reported as “inactive”, the Potency [6] is reported as “inactive” and the Potency [7] is reported as “inactive”. The Potency [8] was “inactive”, the outcome [10] was “inactive” and the Potency [11] was “inactive”. The outcome [12] was “inactive”, the Potency [13] was “inactive” and the Potency [14] was “inactive”.

For `CC1=C(/C=C/C(C)=C/C=C/C(C)=C\C(=O)O)C(C)(C)CCC1`, the Potency [3] was “inactive”, the outcome [4] was “inactive” and the Potency [5] was “inactive”. The Potency [6] was “inactive”, the Potency [7] was “inactive” and the Potency [8] was “inactive”. For the same compound, the Potency [9] was “inactive”, the outcome [10] was “inactive” and the Potency [11] was “inactive”. For the same compound, the outcome [12] was “inactive”, the Potency [13] was “inactive” and the Potency [14] was “inactive”. For the same compound, the activity change, negative = inhibition [14] was -7.39%.

In the case of `CC(=O)O[C@H]1CC2(C)[C@@H](C[C@@H](O)[C@H]3[C@@]4(C)CC[C@@H](O)[C@@H](C)[C@@H]4CC[C@@]32C)C1=C(CCC=C(C)C)C(=O)O` (stereo partly specified), the Potency [3] is reported as “inactive”, the outcome [4] is reported as “inactive” and the Potency [5] is reported as “inactive”. The Potency [6] was “inactive”, the Potency [7] was “inactive” and the Potency [8] was “inactive”. For the same compound, the Potency [9] was “inactive”, the outcome [10] was “inactive” and the Potency [11] was “inactive”. The outcome [12] was “inactive”, the Potency [13] was “inactive” and the activity change, negative = inhibition [14] was -17.3%.

For `CCCCCCCCCCCCCCCC(=O)O[C@@H]1CC(C)=C(/C=C/C(C)=C/C=C/C(C)=C/C=C/C=C(C)/C=C/C=C(C)/C=C/C2=C(C)C[C@@H](OC(=O)CCCCCCCCCCCCCCC)CC2(C)C)C(C)(C)C1`, the Potency [5] was “inactive”, the Potency [6] was “inactive” and the Potency [7] was “inactive”. The Potency [8] was “inactive”, the outcome [10] was “inactive” and the Potency [11] was “inactive”. For the same compound, the outcome [12] was “inactive” and the Potency [13] was “inactive”.

In the case of `COc1c(OCCCN2CCOCC2)ccc2c3n(c(=NC(=O)c4cnc(N)nc4)nc12)CCN3`, the Potency [5] is reported as 1.5 µM (active), the Potency [6] is reported as 0.298 µM (active) and the Potency [7] is reported as 1.06 µM (active). For the same compound, the Potency [8] was 2.98 µM (active), the activity change, negative = cytotoxicity [10] was 3.49% [at 11.4 µM] (inactive) and the Potency [11] was 3.55 µM (active). The activity change, negative = cytotoxicity [12] was -14.8% [at 11.4 µM] (inactive), the Potency [15] was 0.312 µM (active) and the Potency [16] was 2.78 µM (active).

With `NCCCNCCCCNC(=O)C(O)NC(=O)CCCCCCN=C(N)N` (stereo unspecified) the Potency [5] was “inactive”, the Potency [6] was “inactive” and the Potency [7] was “inactive”. For the same compound, the Potency [8] was “inactive”, the outcome [10] was “inactive” and the Potency [11] was “inactive”. The outcome [12] was “inactive” and the Potency [13] was “inactive”.

For `CCCNS(=O)(=O)Nc1ncnc(OCCOc2ncc(Br)cn2)c1-c1ccc(Br)cc1`, the Potency [5] was “inactive”, the Potency [6] was “inactive” and the Potency [7] was “inactive”. The Potency [8] was “inactive”, the outcome [10] was “inactive” and the Potency [11] was “inactive”. The outcome [12] was “inactive” and the Potency [13] was “inactive”.

In the case of `CCOC(=O)[C@@H](N)Cc1ccc(-c2cc(O[C@H](c3ccc(Cl)cc3-n3ccc(C)n3)C(F)(F)F)nc(N)n2)cc1`, the Potency [5] is reported as “inactive”, the Potency [6] is reported as “inactive” and the Potency [7] is reported as “inactive”. For the same compound, the Potency [8] was “inactive”, the Potency [9] was “inactive” and the outcome [10] was “inactive”. The Potency [11] was “inactive”, the outcome [12] was “inactive” and the Potency [13] was “inactive”. The Potency [16] was 19.2 µM (active).

In the case of `CC(C)(CO)[C@@H](O)C(=O)NCCC(=O)O`, the Potency [5] is reported as “inactive”, the Potency [6] is reported as “inactive” and the Potency [7] is reported as “inactive”. For the same compound, the Potency [8] was “inactive”, the outcome [10] was “inactive” and the Potency [11] was “inactive”. The outcome [12] was “inactive” and the Potency [13] was “inactive”.

For `COc1ccc(CC2c3cc(OC)c(OC)cc3CC[N+]2(C)CCC(=O)OCCCCCOC(=O)CC[N+]2(C)CCc3cc(OC)c(OC)cc3C2Cc2ccc(OC)c(OC)c2)cc1OC` (stereo unspecified), the activity change, negative = inhibition [5] was -1.71% [at 11.5 µM] (inactive), the activity change, negative = reduced viability [6] was -21.5% [at 11.5 µM] (inactive) and the activity change, negative = lower viability [7] was 2.32% [at 11.5 µM] (inactive). The activity change, negative = inhibition [8] was -0.768% [at 11.5 µM] (inactive), the Potency [9] was “inactive” and the outcome [10] was “inactive”. For the same compound, the Potency [11] was “inactive”, the Potency [13] was “inactive” and the activity change, negative = inhibition [14] was -27% and -4%.

For `CO/N=C(\C(=O)N[C@@H]1C(=O)N2C(C(=O)O)=C(COC(C)=O)CS[C@H]12)c1csc(N)n1`, the outcome [4] was “inactive”, the Potency [5] was “inactive” and the Potency [6] was “inactive”. The Potency [7] was “inactive”, the Potency [8] was “inactive” and the Potency [9] was “inactive”. For the same compound, the outcome [10] was “inactive”, the Potency [11] was “inactive” and the outcome [12] was “inactive”. For the same compound, the Potency [13] was “inactive” and the Potency [14] was “inactive”.

With `CCCCCCCCCC(=O)O` the Potency [5] was “inactive”, the Potency [6] was “inactive” and the Potency [7] was “inactive”. For the same compound, the Potency [8] was “inactive”, the Potency [9] was “inactive” and the outcome [10] was “inactive”. For the same compound, the Potency [11] was “inactive”, the outcome [12] was “inactive” and the Potency [13] was “inactive”. The Potency [14] was “inactive”.

For `CCN(C(=O)c1c(O)c2c(Cl)cccc2n(C)c1=O)c1ccccc1`, the Potency [5] was “inactive”, the Potency [6] was “inactive” and the Potency [7] was “inactive”. The Potency [8] was “inactive”, the Potency [9] was “inactive” and the outcome [10] was “inactive”. The Potency [11] was “inactive”, the outcome [12] was “inactive” and the Potency [13] was “inactive”. The activity change, negative = inhibition [14] was -55.1% and -33%.

For `Nc1cc(Cl)c(NC2=NCCN2)c(Cl)c1`, the outcome [1] was “inactive”, the outcome [2] was “inactive” and the Potency [3] was “inactive”. For the same compound, the outcome [4] was “inactive”, the Potency [5] was “inactive” and the Potency [6] was “inactive”. The Potency [7] was “inactive”, the Potency [8] was “inactive” and the Potency [9] was “inactive”. For the same compound, the outcome [10] was “inactive”, the Potency [11] was “inactive” and the outcome [12] was “inactive”. The Potency [13] was “inactive” and the activity change, negative = inhibition [14] was -17%.
